Data reported in PubChem BioAssay (EPA / NIEHS).
Where a structure was tested more than once in an assay, its records may differ in their call. The source made the active and inactive calls. How the source made its calls: active means hit-call score of the fitted dose curve at least 0.9, where 1 is the maximum; inactive means score below 0.9.

Key:
[1] = read-out: TIMP metallopeptidase inhibitor 1 (TIMP1), TIMP1 (gene 7076); test: BSK_hDFCGF_TIMP1: BioMAP Diversity Plus: hDFCGF Assay for TIMP metallopeptidase inhibitor 1 (TIMP1) Biomarker Activity (AID 2283062); conditions: primary human foreskin fibroblasts; actives raise or lower the signal
Outline: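 Human foreskin fibroblast primary cultures dosed for 24 h; secreted/surface TIMP-1 quantified by ELISA. Bidirectional curve fitting against DMSO baseline; cytotoxicity tracked in parallel cultures by SRB total-protein staining.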

[2] = read-out: Monokine induced gamma interferon (MIG), CXCL9 (gene 4283); test: BSK_hDFCGF_MIG: BioMAP Diversity Plus: hDFCGF Assay for Monokine induced gamma interferon (MIG) Biomarker Activity (AID 2283063); conditions: primary human foreskin fibroblasts; actives raise or lower the signal
Outline: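 MIG/CXCL9 measured by ELISA 24 h after dosing primary human skin fibroblasts. Activity fitted in both directions against DMSO controls. Cytotoxicity was checked in parallel cultures by SRB staining read at 560 nm.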

[3] = read-out: Matrix Metallopeptidase 1 (MMP1), MMP1 (gene 4312); test: BSK_hDFCGF_MMP1: BioMAP Diversity Plus: hDFCGF Assay for Matrix Metallopeptidase 1 (MMP1) Biomarker Activity (AID 2283064); conditions: primary human foreskin fibroblasts; actives raise or lower the signal
Outline: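 ELISA read-out of MMP1 from human foreskin fibroblasts (primary skin cells), 24 h post-dose. Gain or loss of signal was fitted bidirectionally versus DMSO negative control; cytotoxicity was checked by SRB in parallel cultures.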

[4] = read-out: Vascular cell adhesion molecule 1 (VCAM1), VCAM1 (gene 7412); test: BSK_hDFCGF_VCAM1: BioMAP Diversity Plus: hDFCGF Assay for Vascular cell adhesion molecule 1 (VCAM1) Biomarker Activity (AID 2283065); conditions: primary human foreskin fibroblasts; actives raise or lower the signal;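 on AC50: VCAM-1 protein level quantified by ELISA after 24 h chemical exposure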
Outline: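 Human foreskin fibroblast primary cells dosed with chemical, VCAM-1 measured by ELISA at 24 h. Bidirectional curve fitting relative to DMSO as negative control/baseline.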

[5] = read-out: Plasminogen activator inhibitor-1 (PAI1), SERPINE1 (gene 5054); test: BSK_hDFCGF_PAI1: BioMAP Diversity Plus: hDFCGF Assay for Plasminogen activator inhibitor-1 (PAI1) Biomarker Activity (AID 2283066); conditions: primary human foreskin fibroblasts; actives raise or lower the signal
Outline: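 ELISA readout of PAI-1 from primary human skin fibroblast cultures, 24 h after compound addition. Gain or loss of signal was fitted bidirectionally against DMSO baseline.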

[6] = read-out: Intercellular Adhesion Molecule 1 (ICAM1), ICAM1 (gene 3383); test: BSK_KF3CT_ICAM1: BioMAP Diversity Plus: KF3CT Assay for Intercellular Adhesion Molecule 1 (ICAM1) Biomarker Activity (AID 2283067); conditions: primary human keratinocytes with fibroblasts; actives raise or lower the signal
Outline: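 Human keratinocyte–foreskin fibroblast co-culture was treated for 24 h. Cell-surface ICAM-1 was quantified by ELISA, fitted bidirectionally relative to DMSO. Cytotoxicity was checked in parallel cultures by SRB total-protein staining.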

[7] = read-out: Interferon-gamma inducible Protein 10 (IP10), CXCL10 (gene 3627); test: BSK_KF3CT_IP10: BioMAP Diversity Plus: KF3CT Assay for Interferon-gamma inducible Protein 10 (IP10) Biomarker Activity (AID 2283068); conditions: primary human keratinocytes with fibroblasts; actives raise or lower the signal
Outline: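 ELISA read-out of IP-10 after 24 h chemical dosing of human skin primary co-culture (keratinocytes, foreskin fibroblasts). Gain or loss of signal relative to DMSO, bidirectional curve fit.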

[8] = BSK_KF3CT_SRB: Viability Assessment in the BioMAP Diversity Plus: KF3CT Assay (AID 2283069); conditions: primary human keratinocytes with fibroblasts;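 further: total protein by sulforhodamine B staining as a cytotoxicity measure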
Outline: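 SRB read-out at 560 nm (0.1% stain, TCA-fixed cells) gauges overt cytotoxicity in a human skin keratinocyte–fibroblast co-culture 24 h post-dosing. Signal change was fitted bidirectionally relative to DMSO control.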

[9] = read-out: Interleukin-1 alpha (IL1a), IL1A (gene 3552); test: BSK_KF3CT_IL1a: BioMAP Diversity Plus: KF3CT Assay for Interleukin-1 alpha (IL1a) Biomarker Activity (AID 2283070); conditions: primary human keratinocytes with fibroblasts; actives raise or lower the signal
Outline: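 Primary skin co-culture (keratinocytes, foreskin fibroblasts), 24 h exposure; ELISA for IL-1a; bidirectional curve fit vs DMSO.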

[10] = read-out: TIMP metallopeptidase inhibitor 2 (TIMP2), TIMP2 (gene 7077); test: BSK_KF3CT_TIMP2: BioMAP Diversity Plus: KF3CT Assay for TIMP metallopeptidase inhibitor 2 (TIMP2) Biomarker Activity (AID 2283071); conditions: primary human keratinocytes with fibroblasts; actives raise or lower the signal
Outline: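 ELISA readout of TIMP-2 in keratinocyte plus foreskin fibroblast co-cultures (human skin primary cells), 24 h post-dose. Gain or loss of signal fitted relative to DMSO.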

[11] = read-out: Transforming growth factor beta 1 (TGFb1), TGFB1 (gene 7040); test: BSK_KF3CT_TGFb1: BioMAP Diversity Plus: KF3CT Assay for Transforming growth factor beta 1 (TGFb1) Biomarker Activity (AID 2283072); conditions: primary human keratinocytes with fibroblasts; actives raise or lower the signal
Outline: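 Read-out: ELISA for TGF-b1 in keratinocyte/foreskin fibroblast human skin co-culture, 24 h after dosing; bidirectional curve fit vs DMSO baseline; gain or loss of signal scored.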

[12] = read-out: C-C motif chemokine 2 (Homo sapiens) (UniProt P13500); test: BSK_KF3CT_MCP1: BioMAP Diversity Plus: KF3CT Assay for Monocyte Chemoattractant Protein 1 (MCP1/CCL2) Biomarker Activity (AID 2283073); conditions: primary human keratinocytes with fibroblasts; actives raise or lower the signal
Outline: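 Human keratinocyte–foreskin fibroblast co-culture; MCP-1 measured by ELISA 24 h after dosing. Bidirectional fit vs DMSO; cytotoxicity tracked by SRB total protein in parallel cultures.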

[13] = read-out: Matrix Metallopeptidase 9 (MMP9), MMP9 (gene 4318); test: BSK_KF3CT_MMP9: BioMAP Diversity Plus: KF3CT Assay for Matrix Metallopeptidase 9 (MMP9) Biomarker Activity (AID 2283074); conditions: primary human keratinocytes with fibroblasts; actives raise or lower the signal;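 on AC50: MMP9 protein level quantified by ELISA in the co-culture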
Outline: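 ELISA read-out of MMP-9 at 24 h post-dosing in a co-culture of human skin keratinocytes and foreskin fibroblasts. Gain or loss of signal was fitted in both directions against DMSO.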

[14] = read-out: urokinase plasminogen activator (uPA), PLAU (gene 5328); test: BSK_KF3CT_uPA: BioMAP Diversity Plus: KF3CT Assay for urokinase plasminogen activator (uPA) Biomarker Activity (AID 2283075); conditions: primary human keratinocytes with fibroblasts; actives raise or lower the signal
Outline: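 Skin co-culture (keratinocytes + foreskin fibroblasts), human primary; 24 h post-dose; uPA by ELISA; gain/loss fit vs DMSO baseline.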

[15] = read-out: CD40, CD40 (gene 958); test: BSK_LPS_CD40: BioMAP Diversity Plus: LPS Assay for CD40 Biomarker Activity (AID 2283076); conditions: primary human HUVEC with PBMC; actives raise or lower the signal
Outline: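 HUVEC plus PBMC co-culture stimulated with LPS; CD40 quantified by ELISA 24 h after compound dosing. Fitting was bidirectional relative to DMSO. SRB staining of parallel cultures flagged overt cytotoxicity.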

[16] = read-out: E-selectin (Homo sapiens) (UniProt P16581); test: BSK_LPS_Eselectin: BioMAP Diversity Plus: LPS Assay for Eselectin Biomarker Activity (AID 2283077); conditions: primary human HUVEC with PBMC; actives raise or lower the signal
Outline: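 Human umbilical vein endothelial cells co-cultured with PBMC under LPS stimulation; cell-surface E-selectin measured by ELISA 24 h after dosing. Change in either direction versus DMSO, with SRB total-protein staining in parallel cultures for cytotoxicity.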

[17] = read-out: Interleukin-8 (IL8), CXCL8 (gene 3576); test: BSK_LPS_IL8: BioMAP Diversity Plus: LPS Assay for Interleukin-8 (IL8) Biomarker Activity (AID 2283078); conditions: primary human HUVEC with PBMC; actives raise or lower the signal
Outline: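 Human umbilical vein endothelial cells co-cultured with PBMC, LPS-stimulated, exposed to compound for 24 h. IL-8 quantified by ELISA; fitted in both directions against DMSO, with SRB total-protein staining of parallel cultures for cytotoxicity.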

[18] = BSK_LPS_SRB: Viability Assessment in the BioMAP Diversity Plus: LPS Assay (AID 2283079); conditions: primary human HUVEC with PBMC;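 further: total protein by sulforhodamine B absorbance as a cytotoxicity measure; measured one day after compound addition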
Outline: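 Co-culture of human umbilical vein endothelial cells and PBMC, read 24 h after dosing. Total protein by 0.1% SRB staining after 10% TCA fixation, absorbance at 560 nm; bidirectional fit against DMSO.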

[19] = read-out: Interleukin-1 alpha (IL1a), IL1A (gene 3552); test: BSK_LPS_IL1a: BioMAP Diversity Plus: LPS Assay for Interleukin-1 alpha (IL1a) Biomarker Activity (AID 2283080); conditions: primary human HUVEC with PBMC; actives raise or lower the signal
Outline: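 Human umbilical vein endothelial cells co-cultured with PBMC and stimulated with LPS; IL-1a measured by ELISA 24 h after dosing. Bidirectional fitting against DMSO; cytotoxicity checked by SRB staining in parallel cultures.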

[20] = read-out: Monocyte Chemoattractant Protein-1 (MCP1), CCL2 (gene 6347); test: BSK_LPS_MCP1: BioMAP Diversity Plus: LPS Assay for Monocyte Chemoattractant Protein-1 (MCP1) Biomarker Activity (AID 2283081); conditions: primary human HUVEC with PBMC; actives raise or lower the signal
Outline: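 Human umbilical vein endothelial cells co-cultured with PBMC, LPS-stimulated; secreted MCP-1 measured by ELISA 24 h after compound addition. Bidirectional curve fitting against DMSO baseline; SRB total-protein staining in parallel cultures for cytotoxicity.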

Measured: AC50

E-selectin (Homo sapiens), sequence (P16581 whole entry, looked up): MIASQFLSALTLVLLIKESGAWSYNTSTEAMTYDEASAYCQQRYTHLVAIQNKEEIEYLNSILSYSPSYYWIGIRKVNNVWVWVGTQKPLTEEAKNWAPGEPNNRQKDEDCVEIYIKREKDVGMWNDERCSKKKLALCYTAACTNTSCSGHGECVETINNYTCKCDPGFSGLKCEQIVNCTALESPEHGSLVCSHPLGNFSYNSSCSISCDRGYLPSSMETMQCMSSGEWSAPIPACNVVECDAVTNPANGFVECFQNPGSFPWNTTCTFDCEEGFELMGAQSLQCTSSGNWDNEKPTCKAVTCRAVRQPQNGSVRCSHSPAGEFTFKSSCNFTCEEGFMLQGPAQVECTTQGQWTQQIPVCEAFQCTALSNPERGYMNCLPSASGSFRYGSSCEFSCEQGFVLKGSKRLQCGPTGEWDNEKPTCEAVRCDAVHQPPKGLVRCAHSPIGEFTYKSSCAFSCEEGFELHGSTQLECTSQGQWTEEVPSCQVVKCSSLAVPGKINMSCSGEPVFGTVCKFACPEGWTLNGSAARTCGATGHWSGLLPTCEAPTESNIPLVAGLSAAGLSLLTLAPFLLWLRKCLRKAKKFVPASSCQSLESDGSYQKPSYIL

C=C(C)C(=O)OCCOCCOCCOCCOC(=O)C(=C)C
inactive: all assays above

O=C1c2ccccc2C(=O)c2c(O)ccc(O)c21
active: [5] 4.59 µM
inactive: all other assays above

CN(C)C(=O)Nc1ccc(Oc2ccc(Cl)cc2)cc1
active: [5] 0.016 µM
inactive: all other assays above

CCCCCCCCCCCCCCCC(=O)OC/C=C(C)/C=C/C=C(C)/C=C/C1=C(C)CCCC1(C)C
active: [1] 0.846 µM | [5] 3.97 µM | [11] 0.0644 µM | [13] 0.125 µM
inactive: all other assays above

COc1cc(Cl)c(OC)cc1N
inactive: all assays above

CC(C)(N=C=O)c1cccc(C(C)(C)N=C=O)c1
inactive: all assays above

IC(I)I
inactive: all assays above

Clc1cc(Cl)c(-c2c(Cl)c(Cl)cc(Cl)c2Cl)cc1Cl
active: [1] 10 µM | [3] 18.5 µM | [4] 14.5 µM | [5] 2.94 µM | [7] 15.5 µM | [8] 13.7 µM | [9] 2.95 µM | [10] 6.63 µM | [11] 4.16 µM | [12] 10 µM | [13] 8.51 µM | [14] 10 µM | [15] 10 µM | [16] 8.81 µM | [19] 12.5 µM
inactive: [2] | [6] | [17] | [18] | [20]

COc1ccc(CCN2CCC(Nc3nc4ccccc4n3Cc3ccc(F)cc3)CC2)cc1
active: [1] 6.47 µM | [5] 7.58 µM | [13] 5 µM | [18] 5 µM
inactive: all other assays above

CCOC(=O)C(C#N)=C(c1ccccc1)c1ccccc1
inactive: [1] | [2] | [3] | [4] | [5] | [6] | [7] | [8] | [9] | [10] | [12] | [13] | [14] | [15] | [16] | [17] | [18] | [19] | [20]
active: [4] 14.6 µM

CC(=O)c1c(C)c([N+](=O)[O-])c(C(C)(C)C)c([N+](=O)[O-])c1C
inactive: all assays above

C[C@@H]1CCN(C(=O)[C@H](CCCN=C(N)N)NS(=O)(=O)c2cccc3c2NC[C@H](C)C3)[C@@H](C(=O)O)C1
inactive: all assays above
